# In PubChem BioAssay (NCI):
# About 83,000 compounds went through this panel and 20% of them were active in at least one assay; those are over-represented in the sample as a whole.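 The endpoint reported here, percent growth, reads 100 for growth as untreated, 0 for no net growth and -100 for all cells dead.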 The source made the active and inactive calls. The calls were made as follows: active = growth percent below 10; inactive = the rest.
# System: LOX IMVI melanoma
# Assay: NCI-60 one-dose screen, 48 h (100 = growth as untreated, 0 = no growth, -100 = all killed)
# Conditions: 10 µM unless noted
row,Compound,growth
1,COc1ccccc1/C=C/C1=C(C)CCC(c2ccccc2OC)C1C (stereo not given),7.24% (active)
2,COc1cc(OCc2cccc(-c3ccc4c(c3)OCCO4)c2C)cc(OC)c1C=O,58.7% (inactive)
3,COc1ccccc1-c1nc2ccc3[nH]ncc3c2c2c1CCCC2,80.5% (inactive)
4,CC(=O)OCCOc1cc(Cl)c(Cl)cc1Cl,101% (inactive)
5,CC1(C)CC(=O)C2=C(C1)OC(C(=O)c1ccccc1)C2c1cccc(Oc2ccccc2)c1 (stereo not given),37% (inactive)
6,CC1OC(C(=O)N2CCN(CCO)CC2)CC1COC1CCCCC1 (stereo not given),96.4% [50 µM] (inactive)
7,COc1ccccc1NC(=O)n1c(=O)cc(C)c2ccc(O)cc21,105% (inactive)
8,COc1ccc2c(c1)C(c1c[nH]c3ccccc13)(c1c[nH]c3ccccc13)CCO2,42.6% (inactive)
9,CC(C)(C)n1cc(-c2ccnc(NCCNS(=O)(=O)c3cccc4ccccc34)c2)c(-c2cccc(O)c2)n1,61.8% (inactive)
10,COc1cc(C2=Nc3c(N)nc(N)nc3NC(c3cccc(Nc4ccnc5cc(C(F)(F)F)ccc45)c3)C2)cc(OC)c1OC (stereo not given),66% (inactive)
11,Nc1nc(=O)n([C@H]2CC=C(CO)O2)cc1F,92.5% (inactive)
12,CS(=O)(=O)c1ccc(/C(=N/NC(N)=S)c2ccc(F)cc2)cc1,101% (inactive)
13,O=c1n(C2OC(CO)C(O)C2O)ccc2nccn12 (stereo not given),111% (inactive)
14,Cc1c(N2CCCCC2)[nH]c2ccccc12,95.3% (inactive)
15,O=C1CCc2c(sc3[nH]c(=S)n(-c4cc(C(F)(F)F)cc(C(F)(F)F)c4)c(=O)c23)C1,1.59% (active)
16,Nc1nc(N)c2c(n1)NC(c1ccc3c(c1)OCO3)CC(c1cccc(Nc3ccncc3)c1)=N2 (stereo not given),48.5% (inactive)
17,CCCCCCCC/C=C\CCCCCCCCOc1ccc(CC(=O)NCC[N+]2(C)CCCC2)cc1,72.8% (inactive)
18,Cn1cc(-c2csc(-c3cn(CCO)c4ccc(F)cc34)n2)c2cccnc21,44.8% (inactive)
19,CCOC(=O)C1=CCC(n2cc(F)c(=O)[nH]c2=O)O1 (stereo not given),94.7% (inactive)
20,CC1(C)CC[C@]2(CO)CC[C@]3(C)C(=CC[C@@H]4[C@@]5(C)CCNCC(C)(C)[C@@H]5CC[C@]43C)[C@@H]2C1,76% (inactive)

row,Compound,growth
1,O=C(CN1C(=O)NC2NC(=O)NC21)N/N=C/c1cccc([N+](=O)[O-])c1 (stereo not given),98.1% (inactive)
2,[2H]C([2H])([2H])Oc1ccc(/C=C/C(=O)/C=C(O)/C=C/c2ccc(OC([2H])([2H])[2H])c(OC([2H])([2H])[2H])c2)cc1OC([2H])([2H])[2H],14.5% (inactive)
3,Cc1nn(C)c2ncnc(Nc3ccccc3Br)c12,101% (inactive)
4,COc1cc(NC(=O)c2cncnc2Nc2ccc3c(ccn3Cc3cccc(F)c3)c2)cc(OC)c1,40.3% (inactive)
5,C=C1CC[C@@H]2[C@](C)(COC(C)=O)[C@H](OC(C)=O)CC[C@@]2(C)[C@@H]1CC(Nc1ccc(S(=O)(=O)Nc2nccc(C)n2)cc1)C1=CCOC1=O (stereo not given in full),-72.9% (active)
6,Cc1nc2c(c(-c3ccccc3)n1)Cc1c(ccc3ccccc13)O2,91.5% (inactive)
7,CCCc1cc(CCC)n2nc(N)nc2n1,105% (inactive)
8,Clc1ccc(C2=Nn3c(nnc3-c3cc(Cl)cc(Cl)c3Cl)SC2)cc1,39.8% (inactive)
9,CCN(CC)CCN1C(=O)c2c(c(C)c3c(oc4cc(OC)ccc43)c2C)C1=O,83.1% (inactive)
10,O=C1c2cccnc2C(=O)c2c1c(C(=O)OCCCN1CCOCC1)c1ccccn21,-29.1% (active)
11,CCCCN(CCC#N)C(N)=O,105% (inactive)
12,O=C(OCC(O)(CO)C(=O)NC12CC3CC(CC(C3)C1)C2)c1ccc(Cl)cc1 (stereo not given),95.2% (inactive)
13,CC1(C)C2=C(C(=O)N1Cc1ccccc1)C(c1ccco1)N(C(=O)C1CCC1)CCN2 (stereo not given),96.8% (inactive)
14,CN1CC(c2ccccc2)C(C(=O)c2ccc(Br)cc2)C12C(=O)Nc1ccccc12 (stereo not given),97.3% (inactive)
15,Nc1ncc(-c2ccc3ncnc(N4CCc5cc(F)c(Cl)cc54)c3c2)cn1,37.6% (inactive)
16,CCCCCN(CCCCC)CC(O)c1c(Cl)ccc2ccccc12 (stereo not given),71.6% (inactive)
17,CNC(=O)c1cc(Oc2ccc3nc(NC(=O)NC(C)C)sc3c2)ccn1,68.8% (inactive)
18,Nc1ccc(Cl)c2c(=O)c3ccccc3[nH]c12,71.4% (inactive)
19,CNC(=O)c1cc(Oc2cccc3nc(NC(=O)Nc4ccc(F)cc4F)ccc23)ccn1,19.8% (inactive)
20,N#Cc1c(-c2ccc(F)cc2)cc(-c2cccc(Cl)c2)[nH]c1=O,63.6% (inactive)
